Data published in the supplement of paper PMC6555819.

Columns and labels:
Test in all cases: PBM binding z-score (relative to random genomic background probes); higher = stronger binding; sequences stand for … in GC…GCGATTGACAGCGTAGAATGAAGG
[1] = system: RARb homodimer (NR concentration 270 nM)
Method in brief: (§1)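 Random background probes are the reference for binding z-scores. These scores derive from regression-normalized fluorescence on custom Agilent 4×180K protein-binding microarrays incubated 1 h with ligand-free nuclear receptor dimers. Binding was detected with antibodies against each partner (one per run).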

[2] = system: RARg:RXRa (NR concentration 270 nM, RXRa partner concentration 90 nM)
Method in brief: as §1

[3] = system: RARg homodimer (NR concentration 270 nM)
Method in brief: as §1

[4] = system: RXRa DBDmut IVT, anti-RXR (DBD mutation: RXRa K156A/R161A, NR concentration 90 nM)
Method in brief: as §1

[5] = system: RXRa homodimer (NR concentration 180 nM)
Method in brief: as §1

[6] = system: THRa:RXRa (NR concentration 90 nM, RXRa partner concentration 90 nM)
Method in brief: as §1

[7] = system: THRa homodimer (NR concentration 90 nM)
Method in brief: as §1

[8] = system: VDR homodimer (NR concentration 270 nM)
Method in brief: as §1

Sequence	PBM binding z-score [1]	PBM binding z-score [2]	PBM binding z-score [3]	PBM binding z-score [4]	PBM binding z-score [5]	PBM binding z-score [6]	PBM binding z-score [7]	PBM binding z-score [8]
GCTGCTAGGTCAGGTTGGTCCGCTAACGGGTACG	2.4	2.29	3.46	0.513	0.839	2.36	0.57	-0.0405
ATAATGAGGTTATACGTAGATCAGGGAAGAAAGT	1.21	2.19	1.72	2.1	2.56	2.46	0.968	1.16
ACTATTAGTTGACTCAGGGCAACCGATACGACGC	0.937	0.721	0.905	0.661	0.488	1.5	0.878	0.644
CGTCCAAGGTCAATGCTAGTTCAGTGAAAGCATT	4.24	6.18	6.17	3.83	4.84	3.91	2.17	3.28
TCTATTTGGTCAAAGGTCACACACTCGAAATGCG	5.34	7.07	6.16	2.49	7.9	4.24	2.77	2.96
TGAACGAGGTTATAAGATCAGGGAACGTTGCAAA	0.253	1.53	1.1	0.444	2.02	1.43	-0.282	0.372
TAGCCTAGGTCATGGGCCAGCATACCACGCGAAC	2.95	4.29	4.36	-0.00159	3.28	3.04	0.897	0.227
CGTGCAAGGTCATAGGAGGTCAGTGAAGACAGAT	5.38	7.04	7.51	4.08	7.22	5.44	2.87	4.63
TCATAAAGGTAAAAGGTGAAAGTCGGTGTGGTAA	2.25	2.87	1.28	1.94	4.16	2.34	0.408	0.435
TCATATAGGTAAATGCTAGGTCAAAGTCCGATCT	2.75	2.52	1.58	1.72	2	2.96	1.76	1.35
CAAACTAGGTCTAGAGGTCAAAGTCCGCTTCCCG	4.55	5.26	4.46	1.89	5.98	3.8	1.56	4.46
CCGATTGGGGCATAAGGTTACCATAAGCCAGCCC	1.76	1.79	1.12	0.0114	1.14	2.16	1.14	-0.374
CCGACTGGTGCAAAGGTTACCATACTCAGTACGA	2.08	2.07	1.32	0.63	2.93	1.45	0.0703	0.351
TCATATAGGGAAAGGTGAAAGTCGAACGATATGA	1.48	1.49	1.17	0.835	2.02	1.01	-0.407	-0.12
CGTCCAAGGTCAGAGAGGTTAGTGAATGCCGAGT	3.85	4.7	5.08	2.6	3.73	3.45	1.87	2.96
CCGAGTAGGTTATGGGGCATTCAAGCAACGGTGA	0.855	0.557	0.579	0.355	0.617	0.205	0.0762	0.0962
CTACCAAGATGAACAAGGTCGTTGATTACTATTC	1.24	0.579	0.551	1.52	0.837	1.77	1.54	2.53
AGAATGAGCTTATTAAGATCAGGGAATTGCGGTC	-0.66	-0.341	-0.0554	-0.496	-0.0846	-0.273	-0.456	-0.554
CAAACTAGGTCACCAAAGGTCAAAGTCGAATGAC	5.94	7.87	8.54	2.57	7.91	5.17	2.46	3.85
ACTAGCAGGCCAAGGGTCATTCAAGATTAGTCCG	3.62	4.15	3.24	0.96	4.5	3.12	0.107	2.6
TAGCCTAGGTCAGATCGGGCCAGTGTACGCTATA	2.17	2.57	3.6	-0.434	1.23	4.03	-0.0774	-0.614
CAAATTAGGTCACGAAAGGTCAAAGTCGAATGAC	6.08	8.12	8.73	2.57	8.6	5.25	3.01	3.61
CCGACTGGGGCATGGTTACCATAACGCACAGCCA	-0.189	-0.0426	0.399	-0.99	-0.131	-0.641	-0.739	-0.781
ATATGTAGGTGATCGGGTCATTCAGTTTGCGCAT	2.55	2.48	1.78	1.09	2.44	2.91	2.14	3.46
TCTTTTAGATCAATAGAGGTTAAGAAAGTGCGCT	1.25	1.22	1.09	0.967	1.58	2.4	-0.64	0.459
CGACCAAGGTCATAGGAGGTCAGTGAAGACAGAT	5.12	6.79	7.3	3.53	6.92	5.03	2.69	4.77
CGTTACGGGTCACGAGGTTATAGCACGACGAGCG	3.99	6.32	5.62	2.01	7.51	3.95	1.09	1.96
TCTAGCAGGCCAGTGGGTCACTCAAGAGGTACGG	1.64	1.37	1.24	-0.186	1.18	0.549	-0.701	-0.424
